Most compounds without a hit are left out; they make up all but 8% or so of the library.
KB-3-1 tox: KB-3-1 parental cell cytotoxicity. KB-3-1 viability, CellTiter-Glo ATP luminescence, 72 h. Potency, µM (doses to about 46.1 µM), actives largely listed as cytotoxic. 400,000 tested, 1.4% active. AID 1347075; note: % is set by controls: 0 for no effect and ±100 for the full control effect; nearly all actives have a fitted effect of over 60% in size
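Multi-concentration cytotoxicity screen in KB-3-1 cells grown in DMEM lacking phenol red with 10% FBS. After 72 h at 37 °C with compound, ATP-dependent luminescence was recorded.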
HT1080 IDH1KD tx: toxicity to HT-1080 IDH1 knockdown cells (counter line) | Potency, µM (series often up to 46.1 µM), for inactives: top-dose activity, negative = toxicity, actives largely listed as cytotoxic | 360,000 tested, 2% active | AID 686971 | HT-1080 IDH1 knockdown viability, ATP luminescence, 48 h;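 note: 0% = DMSO wells and -100% = cell-free medium wells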
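CellTiter-Glo luminescence after 48 h compound exposure at 37 degrees C of IDH1-knockdown HT-1080 cells in 5% FBS RPMI. %Activity scaled between DMSO wells and cell-free media wells, with curves fitted and assigned curve classes.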
SW480 rerep: induces DNA re-replication in SW480 colon adenocarcinoma cells; SW480 DNA re-replication, Hoechst DNA content imaging, 48 h; Potency, µM (doses to about 46.1 µM), for inactives: top-dose re-replication activation, usual class: activators; 340,000 tested, 1.8% active; note: % of control where 0% means no effect; nearly all actives have a fitted effect of over 55% in size
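Compounds, transferred as 23 nL by pin tool, were incubated with cells for 48 hr; DNA content per nucleus was then quantified by Hoechst staining and fluorescence plate imaging.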
MCF10A rereplic: inducers of DNA re-replication in MCF 10A breast cells; MCF 10A DNA re-replication, Hoechst nuclear intensity, 48 h; Potency, µM (top dose mostly 46.1 µM), for inactives: at the top dose activity, positive = re-replication, actives largely listed as activators; 350,000 tested, 2.9% active; note: % of control where 0% means no effect; nearly all actives have a fitted effect of over 50% in size
KB-V1 cytotox: kills drug-selected multidrug resistant KB-V1 cells. KB-V1 MDR cells viability, CellTiter-Glo, 72 h. Potency, µM (top dose mostly 46.1 µM), actives largely listed as cytotoxic. 400,000 tested, 3.4% active. AID 1347076; note: % is set by controls: 0 for no effect and ±100 for the full control effect; nearly all actives have a fitted effect of over 60% in size
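Following 72 h at 37 degrees C with compound, KB-V1 cell viability was read by CellTiter-Glo luminescence, medium being phenol-red-free DMEM plus 10% FBS; concentration-response parameters came from normalized, curve-fitted qHTS data.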
HT1080-NT tox: kills 2HG-producing HT-1080-NT fibrosarcoma cells; HT-1080-NT fibrosarcoma viability, CellTiter-Glo ATP luminescence, 48 h; Potency, µM (top dose mostly 46.1 µM), for the others: top-dose activity, negative = less viability, hits mostly cytotoxic; 360,000 tested, 1.6% active; AID 686970;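 note: NT is the 2HG producing partner of a matched IDH1 knockdown line; 0% = DMSO-treated cells and -100% = media-only wells without cells; nearly all actives have a fitted effect of over 55% in size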
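Fibrosarcoma NT cells, 750 per well in 5% FBS RPMI, were exposed to compound for 48 hours. Viability: CellTiter-Glo luminescence.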
* = called active by the depositor; i = inactive; ? = inconclusive; . = no result given; ! = not active in a repeat; [ ] = another dose, or the depositor's remark. Calls come from the whole dose curve; as a rule, active = well fitted curve in the direction sought with a large enough effect; inconclusive = small, poorly fitted or top-dose-only effect, or another doubt; inactive = no such curve, though single readings can be large; an effect the other way counts as inactive or inconclusive. Potency is the fitted concentration of half-maximal effect.

SMILES	KB-3-1 tox	HT1080 IDH1KD tx	SW480 rerep	MCF10A rereplic	KB-V1 cytotox	HT1080-NT tox
CCCn1c(NC(=O)c2ccccc2)nc2ccccc21	?	-30%	3%	5%	15µM*	-23%
CCCn1nc(NC(=O)C2CCCO2)c2cc3cccc(C)c3nc21 (stereo not given)	i	-3%	2.1µM*	?	i	-3%
Cc1cccc(-c2nc(CNC(=O)c3ccco3)cs2)c1	i	0%	1%	12%	i	-2%
COc1cc(C2Oc3ccccc3C=C2[N+](=O)[O-])cc(OC)c1OC (stereo not given)	?	5.8µM*	?	?	?	5.8µM*
CCC1=NN(C(=O)C(=O)NCCc2ccccc2)C(O)(C(F)(F)F)C1 (stereo not given)	i	18µM*	-12%	7%	i	?
C[C@]12CCC(=O)C[C@@H]1CC[C@@H]1[C@@H]2CC[C@]2(C)C=CC[C@@H]12	i	11%	-5%	30µM*!	i	23%
CCOC(=O)C1CCN(C(=O)Cn2c(-c3cccs3)cc3cc(Cl)ccc32)CC1	i	.	.	.	i	.
NC1=NC(=Nc2ccc(Cl)cc2)c2ccccc21	i	?	-9%	?	i	-29%
CCc1ccc(Nc2cc(C)nc3ncnn23)cc1	?	-10%	-121%	1%	?	-1%
COc1ccccc1/C=N/NC(=O)CO	i	16%	-4%	6%	i	13%
COc1ccc(O)c(-c2cc(-c3cccc(Br)c3)n[nH]2)c1	i	?	-19%[9.22 µM]	?	?	?
c1ccc(NC(c2ccccc2)c2ccncc2)cc1 (stereo not given)	?	5%	2%	24%	i	0%
Cc1cc(C)c(S(N)(=O)=O)c(C)c1N(C)S(=O)(=O)c1ccc(Cl)cc1	i	-8%	0%	24%	i	-14%
Cc1noc(C)c1COc1ccccc1C(=O)NC(C)CCc1ccccc1 (stereo not given)	i	-9%	4.1µM*	-1%	i	-2%
O=C(c1cccc(NC2=NC3CS(=O)(=O)CC3S2)c1)N1CCN(c2ncccn2)CC1 (stereo not given)	i	-1%	-3%	1%	i	-22%
COc1ccc(NC(=O)c2oc3ccccc3c2NC(=O)COc2ccc(F)cc2)c(OC)c1	i	.	.	.	i	.
Cc1cccc(-c2nc(SCC(=O)NCC3CCCO3)c3c(=O)n(C)c(=O)n(C)c3n2)c1 (stereo not given)	i	.	.	.	i	.
CCn1cc(C(=O)NCC(C)C)c(=O)c2cc(F)c(N3CCN(C(=O)c4ccco4)CC3)cc21	i	0%	-2%	?	16µM*	-15%
Cc1cc(=O)n(C)c(=O)n1CCCCCOc1cccc([N+](=O)[O-])c1	i	6%	-7%	5%	8.2µM*	1%
COC(=O)[C@]12CCCCC=C1N(Cc1ccco1)C(=O)[C@H](CC(=O)NCc1cccc(C(F)(F)F)c1)C2	i	-11%	.	.	i	-5%
COc1ccc(CNC(=O)C2CCN(Cc3nc(-c4ccc(Cl)cc4)oc3C)CC2)cc1	i	.	.	.	i	.
Cc1onc(-c2ccccc2)c1C(=O)N/N=C/C(Br)=C/c1ccccc1	?	-16%	0.23µM*	?	15µM*	2%
CCOc1cc2c3c(c1)C1(OCCO1)C(=O)N3C(C)(C)CC2C (stereo not given)	i	-2%[9.24 µM]	-6%	13%	i	-1%
Cc1ccc(N(CCC#N)C(=O)CSc2nc3ccccc3c(=O)[nH]2)cc1	i	-16%	11%	-3%	?	-9%
Cn1c(C(=O)NCCCN2CCN(c3ccccc3F)CC2)cc2c(=O)[nH]c3ccccc3c21	i	-21%	16%	23µM*	?	-19%
SMILES	KB-3-1 tox	HT1080 IDH1KD tx	SW480 rerep	MCF10A rereplic	KB-V1 cytotox	HT1080-NT tox
CN(C)S(=O)(=O)c1ccc(N2CCCC2)c(C(=O)Nc2ccccc2Br)c1	i	-4%	-53%	1%	i	4%
CC[C@@H]1C(c2ccccc2)=NN(c2ccccc2)[C@H]1C(=O)N1CCOC1=O	i	-22%	10%	23µM*	i	-25%
Cc1ccnc2ccc3ccccc3c12	8.2µM*	.	.	.	i	.
Cc1ccc(CCNC(=O)CCCn2nc(C)c3c(C)n(-c4ccccc4)nc3c2=O)cc1	i	.	.	.	i	.
Cc1ccsc1C=Nc1ccc(O)cc1	i	23µM*	?	?	i	-8%
Cc1ccc(C)n1-c1cccc(NC(=O)c2ccccc2)c1	i	-26%	?	?	23µM*	-14%
O=C(CSc1nc2ccc([N+](=O)[O-])cc2[nH]1)NC1CCCCCC1	?	?	1%	?	13µM*	?
COc1ccc(-c2cc(NC=O)c3ncc(-c4ccc(OC)c(OC)c4)n3c2)cc1	1.6µM*	0.58µM*	.	.	3.7µM*	1µM*
CCOc1ccc(OCC)c(NC(=O)c2cc(-c3cccs3)nc3ccccc23)c1	i	.	.	.	i	.
COC(=O)c1ccc(-n2nnnc2SCC(=O)N2CCCCC2)cc1	i	-15%	8%	6%	21µM*	-5%
Clc1cc2cccnc2c2ncccc12	?	-5%	14%	-11%	i	0%
COc1cccc(CNC(=O)CCS(=O)(=O)c2cccs2)c1	i	17%	0%	0%	i	16%
Cc1ccc(-n2nc(C)c3c(C(=O)NCc4ccc(F)cc4)cc(C)nc32)cc1	i	.	.	.	i	.
COc1ccc(N2CCN(C3(c4ccccc4)C(=O)c4ccccc4C3=O)CC2)cc1	i	.	.	.	i	.
COc1cc(/C=N/NC(=O)COc2cccc(F)c2)ccc1OS(=O)(=O)c1ccc(C)cc1	?	?	?	?	5.8µM*	-1%
Cc1ccc(C(=O)Nc2ccc3oc(-c4ccncc4)nc3c2)c(Cl)c1	i	.	.	.	i	.
COC(=O)c1c(C)oc2ccc(N(C(=O)c3ccncc3)S(=O)(=O)c3ccccc3)cc12	?	-28%	-3%	26%	i	-29%
CN(C(=O)c1ccc(-c2nn(C)c(=O)c3ccccc23)cc1)C1CCCCC1	18µM*	1%	-7%	14%	4.1µM*	-21%
